DT40 TDP1 CPT: DT40-hTDP1 cell growth loss with CPT. Potency, µM (top dose mostly 46.2 µM), for inactives: top-dose activity change, negative = growth inhibition, usual class: inhibitors. chicken DT40 Tdp1-/-;hTDP1 cells + 20 nM CPT, ATP luminescence, 48 h. 420,000 tested, 12% active; also: potency is read from the fitted curve at half-maximal effect; nearly all actives have a fitted effect of over 55% in size
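Cell growth measured by CellTiter-Glo luminescence after a minimum 48 h, 37 C compound exposure with 20 nM CPT in Tdp1-knockout DT40 cells stably expressing hTDP1, seeded 400/well; qHTS titration format.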
IL-1B inflam inh: blocks inflammasome-driven IL-1 beta release. activity change, % at 57.5 µM. 360,000 tested, 4.7% active. THP-1 LPS/ATP IL-1B secretion, AlphaLISA, 16 h; active compounds read low. AID 743279; in the data active = activity change below about -50%; inconclusive = mostly about -30% to -49%
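Secreted IL-1B measured by AlphaLISA bead assay after 16 h compound exposure of THP-1 cells; compounds (final up to 57.5 uM) added 1 h before LPS (250 ng/mL) and ATP (1.25 mM) stimulation; lower signal means less secretion.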
TDP1 cell noCPT: qHTS for Inhibitors of human tyrosyl-DNA phosphodiesterase 1 (TDP1): qHTS in cells in absence of CPT; Potency, µM (titrated, usually from 46.2 µM), for inactives: at the highest dose activity change, negative = growth inhibition, actives largely listed as inhibitors; DT40 Tdp1-/- hTDP1 cells, no CPT, ATP luminescence, 48 h; 420,000 tested, 15% active; AID 686978, 2013; also: potency is read from the fitted curve at half-maximal effect; nearly all actives have a fitted effect of over 55% in size
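DT40 Tdp1-/-;hTDP1 cells, no CPT (DMSO vehicle only), 400 cells/well; compounds pin-transferred; ≥48 hr, 37 °C; CellTiter-Glo 30 min RT dark, luminescence read.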
RORgamma inh: ROR gamma (mouse) transcription inhibition | Drosophila S2 Gal4-RORgamma UAS-luciferase reporter, 20 h | Potency, µM (doses to about 53.6 µM), for inactives: at the top dose activity change, negative = inhibition, actives largely listed as inhibitors | 310,000 tested, 5.4% active | AID 2551; also: potency is read from the fitted curve at half-maximal effect; nearly all actives have a fitted effect of over 60% in size
Target sequence (P51450 whole entry, looked up, the tested form may be a part): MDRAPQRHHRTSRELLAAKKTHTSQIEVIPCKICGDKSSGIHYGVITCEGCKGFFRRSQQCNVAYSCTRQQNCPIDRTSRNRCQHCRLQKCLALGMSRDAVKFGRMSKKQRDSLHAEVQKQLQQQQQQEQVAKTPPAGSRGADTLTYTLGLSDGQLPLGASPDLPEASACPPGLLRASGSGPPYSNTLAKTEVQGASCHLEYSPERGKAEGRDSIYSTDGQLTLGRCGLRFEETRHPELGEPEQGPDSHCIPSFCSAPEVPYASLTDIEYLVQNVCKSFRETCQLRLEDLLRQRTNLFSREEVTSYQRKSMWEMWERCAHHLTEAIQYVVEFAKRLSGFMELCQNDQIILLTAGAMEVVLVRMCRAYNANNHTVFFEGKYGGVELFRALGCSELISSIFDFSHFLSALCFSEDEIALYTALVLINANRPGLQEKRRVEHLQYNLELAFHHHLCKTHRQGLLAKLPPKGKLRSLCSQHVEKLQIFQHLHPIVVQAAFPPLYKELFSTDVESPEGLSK
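Compounds are pin-transferred onto Drosophila Schneider cells expressing a copper-inducible Gal4–ROR gamma transactivation domain fusion. After 1 hr, copper sulfate is added to 700 uM final; luciferase is read 20 hr later.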
VP16 counter: Gal4-VP16 reporter inhibition counter-screen | Drosophila S2 Gal4-VP16 UAS-luciferase, luminescence, 20 h | Potency, µM (series often up to 53.6 µM), for inactives: top-dose activity, negative = inhibition, usual class: inhibitors | 310,000 tested, 3.5% active | AID 2546;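 also: Gal4-VP16 expression switched on by copper sulfate through the metallothionein promoter; potency is read from the fitted curve at half-maximal effect; nearly all actives have a fitted effect of over 50% in size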
ELG1 DNA repair: blocks ELG1-dependent DNA repair in HEK293T cells; HEK293T ELG1-luciferase reporter, luminescence, 16 h; DNA damage induced by 5-fluorouridine; AID 504467; Potency, µM (highest dose often 46.1 µM), without a hit: at the highest dose activity change, negative = inhibition, actives largely listed as inhibitors; 330,000 tested, 2.3% active; also: potency is read from the fitted curve at half-maximal effect; nearly all actives have a fitted effect of over 55% in size
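Overnight (16 hr) co-exposure of 2,000 cells/well to 5-fluorouridine and compound at 37 °C preceded detection. Luciferase was quantified via ONE-Glo luminescence; loss of signal denotes inhibition.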
* marks the source's active call; other numbers are inactive results; ? = inconclusive; nt = not tested or not shown; [ ] = dose if it differs, or a comment. An excerpt weighted towards active compounds, which were near 21% of everything screened. Unless noted, calls follow the shape of the dose curve; as a rule, active = well fitted curve in the direction sought with a large enough effect; inconclusive = small, poorly fitted or top-dose-only effect, or another doubt; inactive = no such curve, though single readings can be large; an effect the other way counts as inactive or inconclusive. % is scaled to controls: 0 for no effect and ±100 for the full control effect.

SMILES	DT40 TDP1 CPT	IL-1B inflam inh	TDP1 cell noCPT	RORgamma inh	VP16 counter	ELG1 DNA repair
O=C(Nc1ccccc1)/C(=C/c1cccc(Br)c1)NC(=O)c1ccco1	0.7%	-13.2	-8.6%	24.5%	?	11.1%
CCOC(=O)c1sc(=S)n(C)c1NC(=O)c1ccc(OC)cc1	2.31µM*	-2.9	20.6µM*	-0.4%	-5.0%	0.0%
O=C(c1ccco1)N1CCC2(CCCN(Cc3ccccc3)C2)CC1	-4.5%	nt	?	-0.5%	-17.3%	nt
O=C(C1CCCN(S(=O)(=O)c2cccc3cccnc23)C1)N1CCN(c2ccccc2F)CC1 (stereo not given)	23.1µM*	14.3	14.6µM*	24.6%	-5.5%	?
CC(=O)c1cccc(NC(=O)c2ccc([N+](=O)[O-])o2)c1	8.2µM*	-87.1*	14.6µM*	nt	nt	nt
CCCCCn1c(SCC#N)nc2cc(C(=O)NCC3CCCO3)ccc2c1=O (stereo not given)	?	0.0	23.1µM*	-8.3%	-0.6%	?
CCNc1cc2c(cc1O)CCC1C2CCC2(C)C(O)CCC12 (stereo not given)	7.31µM*	-101.1*	23.1µM*	nt	nt	nt
Cc1ccc(OCc2nc(C#N)c(N3CCCCC3)o2)cc1	7.1%	?	-3.0%	?	-2.0%	14.4%
COc1ccc(CCNC(=O)c2cc(COc3c(F)cccc3F)on2)c(OC)c1	?	-12.6	?	16.9%	24.5%	?
CCC(=O)N1c2ccccc2CC1C(=O)NCc1ccc(N(C)C)cc1 (stereo not given)	-8.4%	nt	-20.2%	nt	nt	nt
CCOc1ccc(NC(=O)CC2C(=O)N(c3ccc(F)cc3)C(=O)N2CCc2sccc2C)cc1 (stereo not given)	-111.3%	nt	23.1µM*	nt	nt	nt
CS(=O)(=O)NCCc1csc2nc(-c3ccccc3)nn12	-3.7%	nt	0.5%	nt	nt	nt
Cc1ccc(C)c(OCCn2cc(/C=C(\C#N)C(=O)NCC3CCCO3)c3ccccc32)c1 (stereo not given)	?	?	?	?	-7.9%	16.4µM*
COc1ccc(OCCNc2cc(N3CCCCC3)ccc2[N+](=O)[O-])cc1	18.4µM*	?	23.1µM*	6.0%	2.1%	?
COc1ccc(NC(=O)Nc2ccc3c(c2)C(=O)N([C@H](C)CO)C[C@H](C)[C@H](CN(C)Cc2ccc(C(=O)O)cc2)OCCCC[C@@H](C)O3)cc1	0.7%	12.1	-33.1%	nt	nt	nt
CCc1ccc(-c2nc(CN3CCC(C(=O)NCCc4ccc(C)cc4)CC3)c(C)o2)cc1	-9.6%	nt	?	nt	nt	nt
CN1/C(=C/C=C/c2n(C)c3cc([N+](=O)[O-])c([N+](=O)[O-])cc3[n+]2C)C(C)(C)c2ccccc21	?	-52.2*	3.66µM*	nt	nt	nt
COc1ccc(-c2nc(CN3CCN(C(=O)c4ccco4)CC3)c(C)o2)c(OC)c1C	?	-5.3	18.4µM*	?	3.3%	11.6µM*
O=C(CN1CCN(C(=O)c2ccc(-c3nc4ccccc4s3)o2)CC1)Nc1cccc(F)c1	-0.9%	7.1	-15.2%	nt	nt	nt
COc1ccc2[nH]c3c(c2c1)CCN1C(=O)C(CC(=O)NCCCn2ccnc2)C[C@H](C(=O)N(C(C)C)C(C)C)[C@@]31C (stereo not given in full)	-10.9%	-18.6	-15.6%	nt	nt	9.9%
CC1CCC(C(=O)c2c(O)c3ccccc3oc2=O)CC1 (stereo not given)	18.4µM*	-94.4*	18.4µM*	-10.4%	-7.3%	?
COC(=O)CN1C(=O)CSc2ccc(S(=O)(=O)N3CCOCC3)cc21	24.2%	nt	-4.9%	nt	nt	nt
COc1ccccc1/C=C/C(=O)OCCCN(C)C	7.1%	27.2	3.0%	13.1%	4.8%	10.7%
COc1cccc(OCc2cc(C(=O)N3CCN(c4ccccc4O)CC3)no2)c1	16.4µM*	0.0	13µM*	12.3%	?	?
Brc1ccc(C2=N[C@@H](Cc3ccccc3)CO2)cc1	nt	nt	nt	?	-9.8%	nt
SMILES	DT40 TDP1 CPT	IL-1B inflam inh	TDP1 cell noCPT	RORgamma inh	VP16 counter	ELG1 DNA repair
CC1(C)OB(c2cnc(C#N)nc2)OC1(C)C	3.3%	nt	-11.3%	nt	nt	nt
CN1CCN(S(=O)(=O)c2ccc(N3CCN(C(c4ccccc4)c4ccccc4)CC3)nc2)CC1	?	18.7	16.4µM*	-1.7%	7.3%	?
CCN(Cc1ccccc1)S(=O)(=O)c1ccc(C(=O)Nc2nnc(C3CC3)o2)cc1	?	36.2	16.4µM*	0.0%	0.562µM*	11.6µM*
Cc1ccc(C)c(NC(=O)CCc2nc3cccnc3n2Cc2cccs2)c1	18.4µM*	nt	20.6µM*	nt	nt	nt
CCOc1ccc(-n2c(SCC(=O)Nc3cc(C)on3)nc3c([nH]c4ccccc43)c2=O)cc1	?	109.5	-29.9%	?	5.9%	?
CCN(c1ccccc1)S(=O)(=O)c1cccc(C(=O)N(C)CCOc2ccccc2)c1	14.6µM*	-16.6	20.6µM*	nt	nt	?
CCc1ccc(OC(=O)c2sc3ncn(Cc4cccc(F)c4)c(=O)c3c2C)cc1	-10.0%	nt	-12.3%	nt	nt	nt
COc1ccc(/C(C)=N/NC(=S)NCCc2ccccc2)cc1	?	-8.8	?	0.282µM*	1.12µM*	?
CCc1n[nH]c(=S)n1/N=C/c1ccc2c(c1)OCO2	-20.8%	0.0	-5.1%	11.2µM*	?	4.0%
C[C@H](CO)N1C[C@H](C)[C@@H](CN(C)S(=O)(=O)c2ccccc2)OCc2cnnn2CCCC1=O	3.4%	18.2	1.2%	nt	nt	nt
COc1cccc(C(=O)Nc2ccccc2C(=O)OCc2cc(=O)n3nc(C4CC4)sc3n2)c1	3.5%	nt	-2.0%	nt	nt	nt
COc1ccccc1CNc1nc(NCCNC(C)=O)c2sccc2n1	?	86.8	?	nt	nt	nt
CNc1c([N+](=O)[O-])cnn1-c1ccc(Cl)cc1Cl	?	-19.1	-20.2%	18.5%	-4.0%	11.1%
C=CC[C@@H]1C=C[C@H](O/N=C(\C)CCN2CCCc3nc(C)c(C)cc32)[C@H](CO)O1	nt	nt	nt	3.1%[10 µM]	-10.8%[10 µM]	nt
Cc1ccc(C2C(C#N)=C(N)Oc3n[nH]c(-c4ccccc4)c32)o1 (stereo not given)	13µM*	4.1	23.1µM*	-33.8%	-22.5%	?
CCCCCOc1ccc(C(=O)CCC(=O)N2CCCC2)cc1	-13.4%	15.6	?	30.8%	-3.5%	-23.5%
O=C(CCN1CCOCC1)Nc1cc(C(=O)Nc2ccccc2F)ccc1N1CC2CC(C1)c1cccc(=O)n1C2 (stereo not given)	1.6%	-5.9	0.4%	-9.3%	-9.5%	-19.9%
CC(C)CCn1c(=O)c2ccccc2n2c(=S)[nH]nc12	-23.3%	27.3	?	3.98µM*	12.6µM*	-1.4%
